The values below come from PubChem BioAssay.

Assay [1] in a line: antimalarial activity against Dd2 strain (AID 2302;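 active = growth inhibition above 50% at the single 2 µM test dose, taken to imply half-maximal potency below 2 µM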;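 also: 0% = DMSO untreated growth and 100% = chloroquine plus artemisinin killed control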). The settings on record: P. falciparum Dd2 in RBCs, LDH growth readout, 72 h; at 2 µM; active compounds read high.
Assay [2] in a line: HepG2 cytotoxicity, primary screen, cytotoxicity control for P. falciparum antimalarial project, cell-based, ATP luminescence (AID 2303;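 active = inhibition above 50%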;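 also: 0% = DMSO wells and 100% = digitonin-killed cells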). Particulars: HepG2 viability, 24-48 h, at 10 µM, active compounds read high.
The target of assay [3] is L-lactate dehydrogenase (Plasmodium falciparum (isolate CDC / Honduras)) (UniProt Q27743). The assay is described as follows: PfLDH activity inhibition – cell lysate, 3D7 strain, counter-screen for P. falciparum growth inhibition project (AID 2304).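 Also: 0% = vehicle and 100% = reference inhibitor.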 Particulars: P. falciparum 3D7 crude extract, LDH APAD/NBT absorbance; at 2 µM; active compounds read high.
The nature of assay [4]: inhibition of 3D7 malaria parasite growth – strain 3D7 (AID 2306).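 Also: 0% = DMSO wells and 100% = chloroquine plus artemisinin control wells.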 The settings on record: P. falciparum 3D7 erythrocytic growth, LDH absorbance, 72 h; at 2 µM; active compounds read high.
In assay [5] the target is Calcium-dependent protein kinase 1 (Plasmodium falciparum (isolate 3D7)) (UniProt P62344). The assay can be described thus: PfCDPK1 kinase inhibitors, biochemical, TCAMS library (AID 1159585; cut-off not given, nearly all actives have IC50 up to about 0.98 µM;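 also: inhibitors leave more ATP so luminescence rises with inhibition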). Particulars: recombinant PfCDPK1, Kinase-Glo ATP depletion luminescence. (In general: In Kinase-Glo more light means more ATP remaining.)
For assay [6], the target named is Plasmodium falciparum protein kinase 6 (PK6, PF3D7_1337100) (UniProt Q8IDW1). The assay can be described thus: PfPK6 kinase inhibitors, biochemical, TCAMS library (AID 1159586). The settings on record: recombinant PfPK6, Kinase-Glo ATP depletion luminescence.
Assay [7] concerns the target Protein kinase 7 (PK7), Plasmodium falciparum 3D7 (PF3D7_0213400) (UniProt Q7YTF7). The assay is described as follows: inhibition of Plasmodium PK7 catalytic activity – biochemical, TCAMS antimalarial set, Kinase-Glo luminescence (AID 1159587). The settings on record: recombinant PfPK7, Kinase-Glo ATP depletion luminescence.
Assay [8] addresses Calcium-dependent protein kinase 4 (Plasmodium falciparum (isolate 3D7)) (UniProt Q8IBS5). The assay is described as follows: PfCDPK4 kinase inhibitors, biochemical, TCAMS library (AID 1159588; cut-off not given, nearly all actives have IC50 up to about 0.91 µM). Particulars: recombinant PfCDPK4, Kinase-Glo ATP depletion luminescence.

The structures appear in SMILES notation. A number with no mark means an inactive call. For part of these data: Entries with a potency or affinity are not part of this list. The source made the active and inactive calls. Unless noted, no rule for the calls is given here.

Sequence of Calcium-dependent protein kinase 4 (Plasmodium falciparum (isolate 3D7)) (Q8IBS5 whole entry, looked up): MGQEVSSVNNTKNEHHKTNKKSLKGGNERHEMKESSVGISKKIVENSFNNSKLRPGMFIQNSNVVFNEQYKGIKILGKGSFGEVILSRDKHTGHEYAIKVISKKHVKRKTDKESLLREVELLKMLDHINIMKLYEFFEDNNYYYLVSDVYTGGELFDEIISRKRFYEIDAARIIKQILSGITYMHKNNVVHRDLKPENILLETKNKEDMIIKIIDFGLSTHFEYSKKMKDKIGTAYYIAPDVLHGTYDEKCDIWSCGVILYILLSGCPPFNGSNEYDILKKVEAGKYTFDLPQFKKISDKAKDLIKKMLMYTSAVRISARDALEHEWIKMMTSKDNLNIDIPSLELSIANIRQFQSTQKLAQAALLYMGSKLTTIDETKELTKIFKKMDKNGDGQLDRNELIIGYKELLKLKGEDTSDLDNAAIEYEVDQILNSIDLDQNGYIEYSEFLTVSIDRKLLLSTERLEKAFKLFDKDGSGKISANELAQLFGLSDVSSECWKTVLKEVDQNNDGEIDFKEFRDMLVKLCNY
Sequence of Plasmodium falciparum protein kinase 6 (PK6, PF3D7_1337100) (Q8IDW1 1-305): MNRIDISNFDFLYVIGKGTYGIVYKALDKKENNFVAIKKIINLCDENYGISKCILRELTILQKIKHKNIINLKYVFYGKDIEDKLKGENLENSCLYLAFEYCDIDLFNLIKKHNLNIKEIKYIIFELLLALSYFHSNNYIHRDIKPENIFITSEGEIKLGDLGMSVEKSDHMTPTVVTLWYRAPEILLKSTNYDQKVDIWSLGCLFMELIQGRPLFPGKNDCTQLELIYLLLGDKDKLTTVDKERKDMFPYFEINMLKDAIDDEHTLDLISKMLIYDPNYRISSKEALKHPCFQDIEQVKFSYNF
Sequence of Calcium-dependent protein kinase 1 (Plasmodium falciparum (isolate 3D7)) (P62344 whole entry, looked up): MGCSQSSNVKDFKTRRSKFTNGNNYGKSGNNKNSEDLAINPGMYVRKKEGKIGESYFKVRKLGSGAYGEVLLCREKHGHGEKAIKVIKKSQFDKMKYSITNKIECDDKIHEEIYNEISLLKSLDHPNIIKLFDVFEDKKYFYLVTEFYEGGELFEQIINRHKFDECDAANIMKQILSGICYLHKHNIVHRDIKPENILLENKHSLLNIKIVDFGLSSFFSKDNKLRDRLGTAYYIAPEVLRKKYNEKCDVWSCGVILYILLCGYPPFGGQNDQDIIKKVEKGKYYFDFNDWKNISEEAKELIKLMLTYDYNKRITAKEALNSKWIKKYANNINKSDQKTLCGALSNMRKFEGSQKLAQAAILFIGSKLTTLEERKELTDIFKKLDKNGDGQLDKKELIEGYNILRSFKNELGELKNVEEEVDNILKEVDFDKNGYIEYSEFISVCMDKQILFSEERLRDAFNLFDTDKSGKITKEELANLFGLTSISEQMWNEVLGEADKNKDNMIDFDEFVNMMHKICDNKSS
Sequence of Protein kinase 7 (PK7), Plasmodium falciparum 3D7 (PF3D7_0213400) (Q7YTF7 1-343): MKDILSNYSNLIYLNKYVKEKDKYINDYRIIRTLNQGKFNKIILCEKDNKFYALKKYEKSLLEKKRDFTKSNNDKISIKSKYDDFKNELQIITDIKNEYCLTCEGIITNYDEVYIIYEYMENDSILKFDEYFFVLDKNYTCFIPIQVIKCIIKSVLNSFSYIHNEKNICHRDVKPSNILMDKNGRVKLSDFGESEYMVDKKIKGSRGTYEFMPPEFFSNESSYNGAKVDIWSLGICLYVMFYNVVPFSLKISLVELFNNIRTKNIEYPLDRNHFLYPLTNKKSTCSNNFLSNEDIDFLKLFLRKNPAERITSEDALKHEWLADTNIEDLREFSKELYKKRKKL
Sequence of L-lactate dehydrogenase (Plasmodium falciparum (isolate CDC / Honduras)) (Q27743 whole entry, looked up): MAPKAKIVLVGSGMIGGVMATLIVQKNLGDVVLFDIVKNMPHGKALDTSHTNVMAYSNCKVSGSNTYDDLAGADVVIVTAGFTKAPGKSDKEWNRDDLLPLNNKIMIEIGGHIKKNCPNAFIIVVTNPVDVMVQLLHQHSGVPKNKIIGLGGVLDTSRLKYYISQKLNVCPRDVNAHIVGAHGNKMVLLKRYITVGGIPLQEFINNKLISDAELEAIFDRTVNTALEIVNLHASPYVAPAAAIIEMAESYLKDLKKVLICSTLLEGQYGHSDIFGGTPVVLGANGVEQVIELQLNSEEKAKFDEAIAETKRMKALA

By inhibition is commonly meant the drop in the measured response relative to a control, in per cent. Turning to `CCCCN=C(N)Nc1ccc(OCCCOc2ccc(NC(N)=NCCCC)cc2)cc1`, the results for the growth inhibition in assay [1] and in assay [4] were 97% (active) and 96% (active), respectively. For the same molecule, the inhibition in assay [2] was 15%; in assay [3] it was 4%. Further, the outcome in assay [5], in assay [6], in assay [7] and in assay [8] was inactive.
With `Cc1cc(N[C@@H](Cc2ccccc2)C(=O)NCc2cccc(F)c2)nc(NCc2ccccc2C)n1`, the values for the growth inhibition in assay [1] and in assay [4] were 75% (active) and 100% (active), respectively. The inhibition is 6% in assay [2] and 0% in assay [3]. Also, the outcome in assay [5], in assay [6], in assay [7] and in assay [8] was inactive.
Regarding `Cc1cc(N2CCN(C(=O)OC(C)(C)C)CC2)ccc1N`, the growth inhibition in assay [1] is 38%; in assay [4] it was 92% (active). For the same molecule, the inhibition in assay [2] was 11%; in assay [3] it was -2%. For the same molecule, the outcome in assay [5], in assay [6], in assay [7] and in assay [8] was inactive.
Consider `COc1ccc(NC(=O)/C=C/c2ccccc2Cl)cc1OCCN1CCC(c2nc3ccccc3[nH]2)CC1`, for which the growth inhibition in assay [1] is 16%; in assay [4], 92% (active). Besides, the inhibition is 35% in assay [2] and -6% in assay [3]. For the same molecule, the outcome in assay [5], in assay [6], in assay [7] and in assay [8] was inactive.
As to `CN1CCC(C(=O)N(Cc2ccc(-c3ccc(CNCCc4ccc(S(C)(=O)=O)cc4)cn3)cc2)C2CCN(Cc3ccccc3)CC2)CC1`, the growth inhibition in assay [1] is 95% (active); in assay [4], 102% (active). Besides, the inhibition in assay [2] is 11%; in assay [3], -5%. In addition, the result in assay [5], in assay [6], in assay [7] and in assay [8] was inactive.
As for `CCOc1cc(C)ccc1C1CCN(CCCCNC(=O)c2ccc(NC(=O)c3cc(Cl)cc(Cl)c3)cc2)CC1`, the growth inhibition in assay [1] was 78% (active); in assay [4], 99% (active). Also, the inhibition is 4% in assay [2] and -5% in assay [3]. Besides, the outcome in assay [5], in assay [6], in assay [7] and in assay [8] was inactive.
Regarding `COc1ccc2nccc([C@@H](O)CN3CCC(NCc4cc5cc(OC(F)(F)F)ccc5[nH]4)CC3)c2c1`, the growth inhibition in assay [1] is 82% (active); in assay [4], 100% (active). Further, the inhibition in assay [2] was 49%; in assay [3] it was 2%. Besides, the outcome in assay [5], in assay [6], in assay [7] and in assay [8] was inactive.
As to `O=C(Nc1cc(C(F)(F)F)cc(C(F)(F)F)c1)c1cc(C(F)(F)F)cc(C(F)(F)F)c1`, the values for the growth inhibition in assay [1] and in assay [4] were 86% (active) and 101% (active), respectively. The inhibition in assay [2] is 21%; in assay [3], 2%. In addition, the outcome in assay [5], in assay [6], in assay [7] and in assay [8] was inactive.
As for `Cc1cc(N2CCC(C)CC2)nc2cc(O)ccc12`, the growth inhibition in assay [1] was 41%; in assay [4] it was 89% (active). For the same molecule, the values for the inhibition in assay [2] and in assay [3] were 31% and -1%, respectively. The outcome in assay [5], in assay [6], in assay [7] and in assay [8] was inactive.
Regarding `COc1ccc(-c2cc(C(=O)Nc3ccc4nc(-c5ccccc5)[nH]c4c3)[nH]n2)cc1`, the growth inhibition in assay [1] is 78% (active); in assay [4], 90% (active). For the same molecule, the results for the inhibition in assay [2] and in assay [3] were 77% (active) and 3%, respectively. The outcome in assay [5], in assay [6], in assay [7] and in assay [8] was inactive.
As for `COc1ccc(OCCCON2C(N)=NC(N)=NC2(C)C)cc1`, the growth inhibition in assay [1] is 94% (active); in assay [4], 97% (active). In addition, the inhibition was 55% (active) in assay [2] and -3% in assay [3]. Further, the outcome in assay [5], in assay [6], in assay [7] and in assay [8] was inactive.
With `CC(CON1C(N)=NC(N)=NC1(C)C)c1ccc(Cl)cc1Cl` (stereo not drawn), the growth inhibition was 95% (active) in assay [1] and 97% (active) in assay [4]. The inhibition in assay [2] was 64% (active); in assay [3], 0%. The result in assay [5], in assay [6], in assay [7] and in assay [8] was inactive.
For `CCCCC(O)c1cc(O)c2c(c1)OC(C)(C)CC2C1=CCN(Cc2ccc3ccccc3c2)CC1` (stereo not drawn), the growth inhibition in assay [1] was 97% (active); in assay [4], 100% (active). Besides, the inhibition was 7% in assay [2] and 3% in assay [3]. Besides, the result in assay [5], in assay [6], in assay [7] and in assay [8] was inactive.
For the molecule `NC(=O)c1cc2nc(Nc3ccc(F)cc3)nc(Nc3ccc(S(N)(=O)=O)cc3)c2[nH]1`, the results for the growth inhibition in assay [1] and in assay [4] were 99% (active) and 101% (active), respectively. The inhibition was 2% in assay [2] and 4% in assay [3]. Moreover, the outcome in assay [5], in assay [6], in assay [7] and in assay [8] was inactive.
`CCCC1N=C(N)N=C(N)N1c1ccc(C)c(C)c1` (stereo not drawn): the growth inhibition in assay [1] was -2%; in assay [4], 95% (active). In addition, the inhibition in assay [2] was 7%; in assay [3] it was -3%. For the same molecule, the outcome in assay [5], in assay [6], in assay [7] and in assay [8] was inactive.
Turning to `CC(C)C[C@H](NC(=O)c1cc2cc(OCCN3CCNCC3)ccc2o1)C(=O)NC1CC[C@@H](C)N(C(=O)Nc2ccc(Cl)cc2)CC1=O` (stereo partly drawn), the growth inhibition in assay [1] was 92% (active); in assay [4] it was 90% (active). For the same molecule, the inhibition was -3% in assay [2] and 6% in assay [3]. The result in assay [5], in assay [6], in assay [7] and in assay [8] was inactive.
Consider `COc1ccc(Nc2nccc(N3CCC(NC(=O)c4cc5ccccc5s4)C3)n2)cc1` (stereo not drawn), for which the growth inhibition was 86% (active) in assay [1] and 99% (active) in assay [4]. The figures for the inhibition in assay [2] and in assay [3] were 1% and 4%, respectively. The outcome in assay [5], in assay [6], in assay [7] and in assay [8] was inactive.
In the case of `N=C(N)c1cccc(-c2cc(-c3cccc(C(=N)N)c3)on2)c1`, the growth inhibition in assay [1] is 78% (active); in assay [4], 96% (active). The inhibition is 8% in assay [2] and 3% in assay [3]. The outcome in assay [5], in assay [6], in assay [7] and in assay [8] was inactive.
On to `CN1CCCC(CN2CCN(Cc3ccc(-c4ccc(-c5nc6ccc(F)cc6[nH]5)cc4)cc3)CC2)C1` (stereo not drawn), for which the growth inhibition is 98% (active) in assay [1] and 100% (active) in assay [4]. Moreover, the inhibition is 90% (active) in assay [2] and -1% in assay [3]. For the same molecule, the outcome in assay [5], in assay [6], in assay [7] and in assay [8] was inactive.
In the case of `CC(C)CC(=O)NC1CCN(Cc2c(-c3cccs3)nc3ccccc3c2C(=O)N[C@@H](C)C2CCCCC2)CC1`, the growth inhibition is 97% (active) in assay [1] and 96% (active) in assay [4]. The inhibition in assay [2] was -3%; in assay [3], -9%. The outcome in assay [5], in assay [6], in assay [7] and in assay [8] was inactive.
Turning to `CS(=O)(=O)CCNCc1cccc(-c2ccc3c(Nc4ccc(Oc5ccccc5)cc4)ccnc3c2)c1`, the growth inhibition is 96% (active) in assay [1] and 101% (active) in assay [4]. The inhibition in assay [2] was 18%; in assay [3], 6%. Further, the outcome in assay [5], in assay [6], in assay [7] and in assay [8] was inactive.
